Here are results for 58 compounds from ChEMBL document CHEMBL3988442, “University of Dundee, Small-Polar-MMV Screening Library” (2021).

Structures are written as SMILES. The whole screen tested about 48,000 compounds, of which about 13,000 (27%) showed an effect of 50% or more. This is one part of the list.

This assay relates to Wolbachia pipientis. Kind of assay: Anti-Wolbachia Cell-Based Screen. Format: functional. As to conditions: 5 µM. More on the design: scale not given: in the data most compounds retested in dose-response had high values.
As for `Cc1cccc(CNC(=O)CC2CCN(C(=O)C(C)C)CC2)n1`, the “Percent Effect” value was found to be 83.92%.

As to `Cc1nc(CN(C)C2CCN(Cc3c(C)noc3C)C2)no1` (stereo not drawn), the “Percent Effect” value is -3.836%.

Regarding `CN1C(=O)CC[C@@H]2[C@H]1CCN2S(=O)(=O)c1cccs1`, the “Percent Effect” value is reported as -22.4%.

Take `CC(C)COc1cncc(NCc2nnc3ccccn23)n1`: the “Percent Effect” value amounted to -11.09%.

Turning to `CS(=O)(=O)N1CCC2(CCCN(CCCc3ccccc3)C2=O)C1` (stereo not drawn), the “Percent Effect” value stood at 8.67%.

As for `O=C(O)C(F)(F)F.O=C1N(Cc2cccnc2)CCC12CCCN(c1ncc(F)cn1)C2` (stereo not drawn), the “Percent Effect” value came out at 109.4%.

In the case of `CN1CC(=O)N(c2ccccc2)Cc2c(NC3CC3)ncnc21`, the “Percent Effect” value was found to be 112.7%.

Turning to `COc1ccccc1C(=O)N1CCCC1c1ncc2c(n1)CCNC2.Cl` (stereo not drawn), the “Percent Effect” value is 126.5%.

Regarding `CN(Cc1ccc(OC(F)F)cc1)C(=O)CS(=O)(=O)c1ccc(Cl)cc1`, the “Percent Effect” value is recorded as -2.734%.

`O=C(c1ccccn1)N1Cc2nccn2CC(COc2cccnc2)C1` (stereo not drawn): the “Percent Effect” value is -5.974%.

On to `CC(=O)N(Cc1ncc(C)o1)C1CCN(Cc2noc(C)n2)C1` (stereo not drawn), for which the “Percent Effect” value came out at 3.628%.

Consider `COc1ccc(CN2CCN(C(C)=O)CC2)cc1SC(F)(F)F`, for which the “Percent Effect” value is -8.503%.

As for `CCc1ncc2c(n1)CN(Cc1nc(-c3ccccn3)no1)CC2`, the “Percent Effect” value was 1.522%.

Consider `Cc1cccc2c1cnn2CCC(=O)NCC(=O)N(C)C`, for which the “Percent Effect” value is on record as 14.92%.

Regarding `CN(CCCNC(=O)NCc1ccncc1)CC(F)(F)F`, the “Percent Effect” value is reported as -10.78%.

Take `Cc1nccn1CCC1CCCCN1Cc1cnc(N(C)C)nc1` (stereo not drawn): the “Percent Effect” value worked out at -18.73%.

Consider `CCCn1ncc(C(=O)N(CCOC)Cc2c(C)nn(CC)c2C)c1C`, for which the “Percent Effect” value is on record as -10.36%.

Regarding `COCc1c(C(=O)NC2CCCC2)nnn1-c1ccc(C)cc1`, the “Percent Effect” value was -4.164%.

Regarding `Cc1ncsc1CN1CCOC(C)(C(N)=O)C1` (stereo not drawn), the “Percent Effect” value is on record as 122.3%.

`CCn1c(CN2CCN(CC(N)=O)CC2)nc2c(F)cccc21`: the “Percent Effect” value is on record as -7.265%.

Consider `Cc1cc(C(=O)N2CCC(n3cc(CO)nn3)CC2)ccc1F`, for which the “Percent Effect” value is on record as 2.644%.

Consider `Cc1cc2c(=O)n(CCSc3cnn[nH]3)cnc2s1`, for which the “Percent Effect” value is listed as 114.6%.

For `CCCc1noc(CCCC(=O)N2CCCC(n3ccnc3C)C2)n1` (stereo not drawn), the “Percent Effect” value is -4.622%.

As to `Cc1nccn1C1(C(=O)O)CCN(Cc2ccc3nsnc3c2)CC1`, the “Percent Effect” value was 4.136%.

In the case of `c1ccc(-c2nnc3sc(CCN4CCCCCC4)nn23)cc1`, the “Percent Effect” value turned out to be 117.6%.

Regarding `NC(=O)c1cnn2c1NCC(CNCC1(c3ccccc3)CCCC1)C2` (stereo not drawn), the “Percent Effect” value is 95.13%.

With `COc1cccc(C(=O)NC(c2ccccn2)[C@H]2CC[C@H](CN)CC2)c1` (stereo partly drawn), the “Percent Effect” value turned out to be 98.61%.

As for `Cl.c1cnc2c(c1)cc([C@H]1CCCO1)n2CCN1CCOCC1`, the “Percent Effect” value is recorded as -5.726%.

For the compound `CCOC(=O)N1CCN(C(=O)C2Cc3ccccc3CN2C)CC1` (stereo not drawn), the “Percent Effect” value is listed as 6.849%.

Regarding `CC(C)Cc1cc(NC(=O)c2ccncc2)n(C)n1`, the “Percent Effect” value is reported as 97.89%.

Consider `O=C(N1CCCC(n2cncn2)C1)C1(c2ccccc2F)CCCC1` (stereo not drawn), for which the “Percent Effect” value is 104.1%.

Regarding `Cc1cnc(CNC(=O)CCCn2cnc3ccccc3c2=O)cn1`, the “Percent Effect” value was 123.4%.

As to `COCCNC(=O)NCCCOC1CCCc2ccccc21` (stereo not drawn), the “Percent Effect” value is -3.457%.

Take `O=C(c1ccc(F)cc1F)N1C[C@H]2CC[C@@H]1CN(Cc1ccccc1)C2`: the “Percent Effect” value is -4.594%.

For `CN(Cc1ccco1)C1CCC12CCN(C(=O)c1ccco1)CC2.O=C(O)C(F)(F)F` (stereo not drawn), the “Percent Effect” value is recorded as -7.154%.

For `CS(=O)(=O)NC1CCCN(Cc2ccc(OCc3ccccn3)cc2)C1` (stereo not drawn), the “Percent Effect” value stood at 2.735%.

For `O=C(CCN1CCOCC1)NC(Cc1ccsc1)c1nccs1` (stereo not drawn), the “Percent Effect” value is on record as 146.7%.

As to `COCCC(=O)N1CCc2cc(Cl)cc(Cl)c2C1`, the “Percent Effect” value was -13.08%.

In the case of `Cc1noc(CN(Cc2ccc3c(c2)OCCO3)Cc2ccco2)n1`, the “Percent Effect” value is reported as -7.452%.

With `O=C1CC2(CCN(Cc3ccc(C(F)(F)F)nc3)CC2)CN1`, the “Percent Effect” value was -10.7%.

With `COC(=O)N1CCc2ccccc2C1C(=O)NCc1ccncc1` (stereo not drawn), the “Percent Effect” value is recorded as 5.289%.

Regarding `CN(C)C(=O)COCc1cncc2c1CCN(C1CCOCC1)C2.O=C(O)C(F)(F)F.O=C(O)C(F)(F)F`, the “Percent Effect” value was 119.4%.

As for `COc1nc2ccn(CCc3cc(O)nc(C)n3)c(=O)c2cc1C#N`, the “Percent Effect” value is recorded as -7.353%.

As for `Cc1csc([C@@H]2C[C@H]3CN(c4ncc(F)cn4)C[C@H]3O2)n1.O=C(O)C(F)(F)F`, the “Percent Effect” value stood at 98.65%.

On to `O=C(c1cc(Cl)ccc1OC1CCN(C2CCCC2)CC1)N1CC(O)C1`, for which the “Percent Effect” value is 4.812%.

Consider `Cc1cc(F)ccc1CN1CCCC2(C1)OCCO2`, for which the “Percent Effect” value came to -1.552%.

On to `Cc1oncc1C(=O)N1CC[C@H]2[C@@H]1CCC(=O)N2c1cccnc1.O=C(O)C(F)(F)F`, for which the “Percent Effect” value was -37.57%.

`Cc1[nH]c2c(F)cccc2c1CC(=O)N1CCC(NS(C)(=O)=O)CC1`: the “Percent Effect” value was 3.004%.

For the compound `Cc1ncc(-c2ccnc(N3CCCCCC3)n2)c(-c2cccnc2)n1`, the “Percent Effect” value is on record as -6.559%.

Take `NC(=O)CN1CCC(OCc2ccc(Cl)c(Cl)c2)CC1`: the “Percent Effect” value was 99.68%.

On to `O=C(NCC1CCCCC1)c1nnn(-c2ccc(Br)cc2)n1`, for which the “Percent Effect” value is listed as -0.9526%.

Turning to `O=C(C1CCC1)N1CCc2[nH]cnc2C12CCN(C1CCOCC1)CC2`, the “Percent Effect” value is listed as 2.513%.

Take `COCCC1(C(=O)O)CCCN(C(=O)c2cnc3c(c2)CCCC3)C1` (stereo not drawn): the “Percent Effect” value is recorded as 8.826%.

For the compound `CSCCC(=O)N1CC[C@@H](N2CCN(c3ccccc3F)CC2)[C@H](O)C1`, the “Percent Effect” value was -0.8189%.

Take `Cc1noc([C@@]23CCO[C@@H]2CCN(C(=O)C2CCOCC2)C3)n1`: the “Percent Effect” value is given as -2.403%.

As to `Cc1cc(C(C)NC(=O)CCn2nnc3ccccc3c2=O)c(C)o1` (stereo not drawn), the “Percent Effect” value is 5.131%.

With `Cn1cccc1C(=O)N1CCC2(CCCN(CC3CC3)C2=O)C1` (stereo not drawn), the “Percent Effect” value is on record as 2.832%.

On to `COC(=O)C(CNC(=O)Nc1cn[nH]c1)Cc1cccc(C)c1` (stereo not drawn), for which the “Percent Effect” value was -11.43%.
